Experimental findings from ChEMBL document CHEMBL4513216, “Probing the Open Global Health Chemical Diversity Library for Multistage-Active Starting Points for Next-Generation Antimalarials” (ACS Infect Dis, 2020) are described below.

About 2,100 (3.2%) of roughly 65,000 compounds showed an effect of 50% or more. The median lay at about -52%. This excerpt belongs to a sample that is enriched for strong results.

The subject of this experiment is Plasmodium falciparum. The experiment is described as follows: Screen against P. falciparum Asexual Blood Stage (ABS), at 5uM. Format: functional, Dd2. The settings on record: tested at 5 uM.
For the compound `Cn1ccnc1C(=O)N1CCC2(CCN2c2ncccn2)C1` (stereo not drawn), the INHIBITION was -49.3%.

Take `Cc1nc(CN2CCN(C(=O)C(C(C)C)n3cncn3)CC2)cs1` (stereo not drawn): the INHIBITION is listed as -61.1%. For `Cc1nccn1CCC1CCCCN1Cc1ccc(O)cc1Cl` (stereo not drawn) the value was 24.6%. The same measure for `CC(O)CN1CCC(CNCc2ccccc2Cl)CC1` (stereo not drawn): 44.5%; for `COc1cc(CNC(C)c2cccc(Cl)c2)cc(OC)c1OC` (stereo not drawn): 63.5%; for `COc1ccc(OC)c(-n2nnnc2SCC2CCCN(C)C2)c1` (stereo not drawn): 42.8%. The same measure for `Cc1nc(C)n(CC2CCCN(CC(=O)Nc3ccncc3)C2)n1` (stereo not drawn): 60.6%; for `Cc1ccc(CNC(=O)NC2CCCc3c2cnn3CCO)cn1` (stereo not drawn): -91.3%; for `Cc1cc(CN2C[C@@H](C)[C@@]3(CCN(CC(=O)N(C)C)C3=O)C2)oc1C`: -100%. Turning to `CN(C)C(=O)c1ccc2c(c1)nc(N1CC[C@H](O)C1)n2C`, the INHIBITION was -58.1%. For `C[C@@H](O)CNC(=O)c1nc(CC(=O)Nc2ccccc2)no1`, the INHIBITION is listed as -40.2%. In the case of `Cc1cc(C)nc(N2CCCC(c3nccn3CCCN(C)C)C2)c1` (stereo not drawn), the INHIBITION worked out at 51.7%. For `CCN1CCO[C@@H]2CN(S(=O)(=O)c3cccs3)CC[C@@H]2C1` the value was 40.2%; for `O=C(C[C@@H]1COC[C@H]2CN(CC3CCOCC3)C[C@@H]12)N1CCCCO1`, -22.4%; for `CN(CC(O)CO)c1nc(-c2cccnc2)nc2c1CCNC2` (stereo not drawn), -79.7%. The same measure for `COc1cc(C)ccc1S(=O)(=O)N[C@H]1CN(C(C)=O)C[C@@H]1C1CC1`: -120%.

With `CCC(C(=O)N1CCS(=O)(=O)CC1)n1cccn1` (stereo not drawn), the INHIBITION was determined as -77.5%. For `CN(Cc1ccc(-n2cccn2)cc1)c1cc(N)nc(N)n1` the value was 41.7%; for `COCC(=O)NC(c1ccc(Cl)cc1)C(F)(F)F` (stereo not drawn), 7.67%. For `CC(C)Cc1cc(CN2C[C@@H]3CC[C@H]2CN(Cc2cscn2)C3)n[nH]1` the value was 66.6%; for `CC(c1cccs1)N(C)Cc1cnc(-c2ccccn2)nc1` (stereo not drawn), -132%; for `Cc1nc(C)c(C(C)NCc2c(C)nn(CC(C)C)c2N(C)C)s1` (stereo not drawn), -40.1%. The same measure for `CN1CCCN(C(=O)NCc2ccccc2Cn2cncn2)CC1`: -93.1%; for `CSc1ccc(C(CNC(=O)C2CC2)N2CCc3sccc3C2)cc1` (stereo not drawn): 20.6%; for `COc1cccc([C@H]2CN(C(=O)c3ccccc3)[C@@H]3CCCN[C@H]23)c1`: 56.5%.

As for `O=C(CCc1ccc(-n2cnnn2)cc1)Nc1ccncc1`, the INHIBITION is on record as -12.1%. For the compound `Cc1nc(C(=O)NC2CCN(CCOc3ccc(Br)cc3)CC2)cs1`, the INHIBITION is reported as 50%. The same measure for `CCCn1nc2c(cc1=O)CN(c1ncnc3sccc13)CC2`: -82.2%; for `Cc1cc(NC(=O)NCC(O)c2ccc(F)cc2)n(C)n1` (stereo not drawn): 18.3%; for `COCc1ccccc1CNC(=O)CN1CCCC1c1noc(C)n1` (stereo not drawn): 51.2%. The same measure for `COc1cc(CNc2cnn(C)c2)cc2c1OCCO2`: -181%; for `Cc1nn(C)c(N(C)C)c1CNCc1ccc2c(c1)OCO2`: 35.3%; for `CC(=O)NCc1nn(C)c2c1CN(Cc1ccsc1)C2`: -24.6%. The same measure for `CCN1CCC(CNC(=O)c2cc(Cl)c[nH]2)CC1`: -108%; for `CN1C(=O)CC(c2cnn(C)c2)C12CCN(C(=O)c1cscn1)CC2` (stereo not drawn): -21.4%. Consider `CC(=O)Nc1nc(C(=O)NCCOc2ccc(C)cc2)cs1`, for which the INHIBITION is given as -4.82%.

As for `O=C(NCCN1CCCC1)c1cc2c(s1)CCN2c1ncccn1`, the INHIBITION was -36.4%. With `CCCc1cc(N2CCC(NC3CCC(O)CC3)CC2)nc(C)n1` (stereo not drawn), the INHIBITION was -161%. With `COCCN1CCC(c2nc3ccc(NC4CCC4)cn3n2)CC1`, the INHIBITION was -2.13%. The same measure for `Cc1cccc(C(C(=O)NCCn2cccc2)N(C)C)c1` (stereo not drawn): 42.5%; for `c1ccc(CN2CCCC2)c(CNc2cncc3nnnn23)c1`: 61.4%. For `COC(=O)COc1cc(NCc2c(C)noc2C)c(Cl)cc1C` the value was -49.6%. `COc1cc(Oc2ccc(C(N)=O)cn2)ccc1CN1CCCC1`: the INHIBITION is -42.6%. As for `Cc1nc(N2CCCC2)nc2c1CN(C(=O)N(C)C)CC2`, the INHIBITION was -67.8%. The same measure for `COc1ccc(C2CCCCCN2S(C)(=O)=O)cc1` (stereo not drawn): -92.8%. `Cn1nccc1CCNC(=O)[C@H]1CNC[C@H](C(=O)N2CCCC2)C1`: the INHIBITION was -22.7%. As for `COc1ccc2c(c1)ncn2C[C@]1(O)CCCN2CCCC[C@@H]21`, the INHIBITION is listed as -42.3%. The same measure for `COc1ccc(-c2cn3c(n2)CO[C@@H](CNCc2nccn2C)C3)cc1`: 21.3%; for `O=C(COc1ccc2c(c1)CCC2)NS(=O)(=O)c1cccnc1`: 51.8%. The same measure for `CC(C)(C)NC(=O)Cn1c(=O)n(Cc2ccco2)c2ncccc21`: -56.2%; for `Cc1cc(CN2CCCC2Cn2cccn2)no1` (stereo not drawn): -13.9%. For `Cc1c(NC(=O)c2ncn[nH]2)cccc1C(=O)NC(C)(C)C` the value was -21%; for `Cc1cc(N2CCN(C(=O)c3cc(Cl)c[nH]3)CC2)nc(C)n1`, -19.7%.
